# DAX1 inh-1: blocks DAX1 repression of SF-1 activated StAR promoter; HEK293T StAR-luciferase reporter, SF-1/DAX-1 repression relief; inhibition, % at 6.8 µM; 370,000 compounds, 1.1% hits; AID 652010;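 active = inhibition above the mean over all tested compounds plus 3 SD, cut at about 3.6% in these data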;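 also: 0% = DAX-1 cells with DMSO and 100% = cells lacking DAX-1 with DMSO; higher inhibition means more luminescence from relief of DAX-1 repression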
# SMARCA2 act: increases SMARCA2 function in MMTV reporter cells. MG213 cells, MMTV-luciferase reporter, dexamethasone, overnight. activation, % at 9.1 µM. 370,000 compounds, 1% hits. AID 652017; in the data active = activation above about 7.8%;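 also: 0% = vehicle wells and 100% = reference activator wells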
# hgDAF-12 ag: hgDAF-12 agonism, primary luciferase screen; HEK293 GAL4-hgDAF12 UAS-luciferase reporter, agonist luminescence; normalized to butyrate control; activation, % at 6.8 µM; 370,000 compounds, 1.8% hits;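 active = activation above a cutoff set at the mean of all screened compounds plus 3 SD, cut at about 10% in these data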;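 also: 0% = DMSO wells and 100% = sodium butyrate wells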
# hcDAF12 agonist: activates DAF-12 receptor from parasite H. contortus; HEK293 hcDAF-12 lit1-tk-luc reporter, luminescence; 0% DMSO, 100% Δ7-dafachronic acid; activation, % at 6.8 µM; 370,000 compounds, 1.4% hits;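 active = activation above the mean of all tested compounds plus 3 SD, cut at about 5.5% in these data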;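 also: 100% = response to 3 µM Δ7-dafachronic acid high control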
# ssDAF-12 act: activators of S. stercoralis DAF-12 nuclear receptor; HEK293 ssDAF-12/GRIP1 lit1-tk-luc reporter, luminescence; % of 3 µM dafachronic acid response; activation, % at 6.8 µM; 370,000 compounds, 1% hits; AID 652126;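 active = activation above the mean over all tested compounds plus 3 SD, cut at about 0.9% in these data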;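 also: 0% = DMSO-only wells and 100% = 3 µM delta7-dafachronic acid wells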
# DAX1 inh-2: inhibits human nuclear receptor DAX1. P51843. HEK293 Gal4-DAX1 luciferase reporter, luminescence. inhibition, % at 6.75 µM. 340,000 compounds, 0.99% hits;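 active = inhibition above the mean over all tested compounds plus 3 SD, cut at about 4.2% in these data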;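 also: 0% = DAX1-transfected cells with DMSO and 100% = empty-vector control cells with DMSO; inhibition shows as a rise in luminescence from relieved DAX1 repression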
# hgDAF12 ag: confirmation of H. glycines DAF-12 agonists; activation, % at 6.8 µM; 3,300 compounds, 80% hits; HEK293 GAL4-hgDAF12 luciferase reporter, agonist mode; percent of butyrate response; shares compounds with hgDAF-12 ag;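 active = mean activation over triplicate wells above the hit cutoff derived from the earlier primary screen, cut at about 11% in these data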;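 also: 0% = DMSO low control and 100% = 2 mM sodium butyrate high control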
# LXRb DAF12 ctr: counter-screen for DAF-12 agonists: agonists of human LXR-beta | shares compounds with hgDAF-12 ag | HEK293 Gal4-LXR luciferase reporter, 24 h | activation, % at 6.8 µM | 3,300 tested, under 10 active | AID 743051;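 active = mean activation of the triplicate above a set limit carried over from the primary screen, none filed active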
# Target sequence (P55055 whole entry, looked up, the tested form may be a part): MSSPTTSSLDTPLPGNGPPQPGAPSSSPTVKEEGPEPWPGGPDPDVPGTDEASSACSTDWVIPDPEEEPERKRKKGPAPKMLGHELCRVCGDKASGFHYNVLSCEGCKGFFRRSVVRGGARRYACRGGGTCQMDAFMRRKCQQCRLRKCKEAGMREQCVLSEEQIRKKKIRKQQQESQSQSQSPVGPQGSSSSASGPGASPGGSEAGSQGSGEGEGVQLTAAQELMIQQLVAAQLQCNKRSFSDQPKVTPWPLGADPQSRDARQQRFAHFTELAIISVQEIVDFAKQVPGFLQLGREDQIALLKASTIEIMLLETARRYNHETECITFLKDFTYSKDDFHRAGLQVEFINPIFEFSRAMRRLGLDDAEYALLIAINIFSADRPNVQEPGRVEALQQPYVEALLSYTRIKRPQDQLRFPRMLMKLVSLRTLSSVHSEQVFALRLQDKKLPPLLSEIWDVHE
# Active calls of the source: *; · = no result given. This is a sample that favours compounds with a hit; in the whole collection about 4.8% have one here.
SMILES,DAX1 inh-1,SMARCA2 act,hgDAF-12 ag,hcDAF12 agonist,ssDAF-12 act,DAX1 inh-2,hgDAF12 ag,LXRb DAF12 ctr
Cc1nnc(NC(=O)c2sc3ccccc3c2Cl)s1,3,5,16*,4,0,-4,11*,1
Cc1ccc(Nc2ncnc3ccccc23)cc1,1,3,14*,0,-1,0,10,0
C/C(=N\NC(=O)c1cccs1)C(C)(C)C,3,3,18*,1,-1,2,1,0
CCOC(=O)c1sc(NC(=O)c2sccc2C)cc1C,2,0,17*,6.4*,1.2*,3,17*,1
C/C(=N/NC(=O)c1ccoc1C)c1ccc(NC(=O)c2ccncc2)cc1,3.8*,1,17*,6.4*,1.3*,2,9,0
CCCSc1nsc(NC(=O)CC)n1,3,4,17*,4,-1,1,11*,1
COc1cc(SC)ccc1C(=O)Nc1ccc2ncccc2c1,3,4,15*,4,2.4*,1,17*,1
CCOc1ccc2nc(NC(=O)C3CCCO3)sc2c1 (stereo not given),3,6,18*,4,0,2,16*,1
CCOC(=O)c1sc(Nc2nc3ccc(OC)cc3s2)cc1C,-1,-2,4,-1,-1,-1,·,·
CCOC(=O)N1CCN(Cc2nc3cc(NC(C)=O)ccc3n2CC)CC1,0,-4,0,0,-1,2,·,·
CCCCC(=O)OC1CCC2C3CCc4cc(O)ccc4C3CCC12C (stereo not given),0,-5,-1,0,-2,0,·,·
CC(C)c1cc2cc3ccc(=O)oc3cc2o1,0,2,7,0,-1,1,·,·
COc1cc(C(=O)c2ccc3c(c2)OCO3)cc(OC)c1OC,-4,-1,5,0,-1,-2,·,·
CC(=O)Nc1c(O)nc(SCC(=O)Nc2ccc(C(C)=O)cc2)[nH]c1=O,0,5,14*,3,-1,1,12*,0
CN1CCN(C(=S)Nc2ccccc2Cl)CC1,-1,-1,0,1,0,0,·,·
NC(=O)c1cc(N)ccc1N1CCCCC1,-1,0,22*,0,-2,·,1,0
O=C(NN/C(=N/S(=O)(=O)c1ccc(Cl)cc1)c1ccccc1)c1ccc(O)cc1,3,7,16*,-1,0,0,9,0
COc1ccccc1/C=C1\CCCC2=C1Nc1nnnn1C2c1ccccc1OC (stereo not given),0,-1,-2,1,-1,-1,·,·
Cc1cc(C(=O)OC(C)C(=O)Nc2cccc(Cl)c2)on1 (stereo not given),1,-3,-1,2,-1,-1,·,·
CCOc1ccccc1C(=O)NCCNC(=O)c1ccccc1OCC,0,-3,-1,-1,-2,2,·,·
O=C(NCc1ccc(Cl)cc1)c1cnn2ccccc12,3.8*,3,18*,3,0,1,13*,1
COc1cccc(NC(=O)c2cnn(-c3ccccc3)c2C)c1,3,3,18*,6.3*,1.2*,1,14*,1
Cc1ccc(C(=O)CSc2ccccn2)cc1,3,5,15*,5,0,3,14*,1
O=C(c1ccccc1)N1CC[C@H]2[C@H](CCCN2Cc2ccccc2)C1,0,3,0,1,-2,·,·,·
CCN(CC)C(=O)c1ccccc1NS(=O)(=O)c1ccc(C)cc1,0,-2,1,-1,-2,0,·,·
SMILES,DAX1 inh-1,SMARCA2 act,hgDAF-12 ag,hcDAF12 agonist,ssDAF-12 act,DAX1 inh-2,hgDAF12 ag,LXRb DAF12 ctr
COc1cc(S(=O)(=O)N2CCCCC2)ccc1NC(=O)/C=C/c1ccccc1,-1,-4,-1,-1,-1,-1,·,·
O=C(N/N=C/c1c[nH]c2ccccc12)c1cccc(O)c1,1,1,10,4,0,2,·,·
Cc1c(C(=O)N2CCCC2)c(S(=O)(=O)Nc2cccc(Br)c2)c(C)n1C,0,-2,0,-2,-1,0,·,·
CC[C@]12c3[nH]c4cc(CCC(=O)N(C)C)ccc4c3CCN1C(=O)[C@@H](CC(=O)NCCN1CCOCC1)C[C@@H]2C(=O)N1CCN(C(=O)C2CC2)CC1,0,-3,0,-1,-1,0,·,·
Cc1cccc(-n2ncc3c(N4CCCc5ccccc54)ncnc32)c1,2,2,8,5,0,2,·,·
O=C(CC(Nc1ccc(Cl)cc1)C(=O)O)c1ccccc1 (stereo not given),3,4,14*,4,1.2*,1,20*,1
CC1=NN(c2nc(-c3ccc(C)cc3)cs2)C(=O)C1N=Nc1cccc(O)c1 (stereo not given),0,1,-3,-1,-1,-1,·,·
COc1ccc(NC(=O)C(C)N=C2NS(=O)(=O)c3ccccc32)cc1S(N)(=O)=O (stereo not given),2,-3,15*,1,-1,1,-2,0
CC(=O)Nc1ccc(/C(N=Nc2ccccc2)=N/N=C(N)N)cc1,3,2,13*,5,1.6*,4.5*,16*,1
CCn1cc(CNC(=O)c2cc(Cl)ccc2OC)c(C)n1,0,-2,1,0,-1,0,·,·
CC(Nc1ncnc2ccccc12)c1ccccc1 (stereo not given),-1,-6,-7,-4,-3,-5,·,·
O=C(NC(=S)Nc1cccc2[nH]ncc12)c1ccccc1,2,0,22*,1,-1,0,16*,0
CN(C)S(=O)(=O)c1ccc(C(=O)N2CCN(C(=O)C3CCCO3)CC2)cc1 (stereo not given),1,-3,3,-2,-1,0,·,·
COc1ccc(C=NNC(=O)c2cc(C)oc2C)cc1O,0,8,13*,2,-1,0,14*,0
Clc1ncnc2c1oc1ccccc12,2,2,19*,6.2*,1.6*,4,16*,1
O=C1OCC(CC2=C(O)C(=O)OC2)=C1O,0,-1,-1,0,-1,2,·,·
COc1c(Cl)cccc1-c1cn2ccc(C)cc2n1,3,4,14*,6.4*,1.3*,4,15*,1
CCOCCn1c(SCC(=O)OCc2ccccc2)nc2c1c(=O)[nH]c(=O)n2C,3,1,13*,4,-1,1,-1,0
O=C(/C=C/c1ccc(-c2ccccc2)cc1)NC1=NCCS1,·,·,18*,4,0,·,14*,0
N=c1c(C(=O)NCC2CCCO2)cc2c(=O)n3ccccc3nc2n1C1CCCC1 (stereo not given),0,1,0,0,0,-1,·,·

# Screens deposited in PubChem by The Scripps Research Institute Molecular Screening Center.
